According to PubChem BioAssay (Tox21):
The source made the active and inactive calls. Calls come from the whole dose curve; as a rule, active = well fitted curve in the direction sought with a large enough effect in the repeat runs; inconclusive = weak or mixed curves; inactive = flat fitted curve, though single readings scatter.

Experiment: qHTS assay to test for compound auto fluorescence at 535 nm (green) in HEK293 cell free culture (AID 720682)
Conditions: cell-free medium, green autofluorescence 485/535 nm, active compounds read high; series mostly up to 91.3 µM; activity change: at the top concentration
From the text: U.S. Tox21 Program National Center for Advancing Translational Sciences [NCATS] NIH Chemical Genomics Center [NCGC] U.S. Environmental Protection Agency [EPA] National Institutes of Environmental Health Sciences [NIEHS] National Toxicology Program [NTP] U.S. Food and Drug Administration [FDA] Tox21 Assay Overview: Compound auto fluorescence often interferes with screening of the compound library against various biological targets and signaling pathways. Some of these compounds may have fluorophoric properties. Such properties may interfere with the assay outputs resulting in false positives and/or negatives. To decrease such complications and ensure the compound activities are relevant in terms of biological response, the Tox21 10K compound library was screened for auto fluorescence. From the fluorophores used as reporter signals in our screening assays, the auto fluorescence equivalencies of compounds against three fluorophores have been evaluated: Triamterene, Fluorescein and Rose Bengal sodium for blue, green and red fluorescence, respectively. The fluorescence intensities were measured using Excitation/Emission wavelengths at 405/460nm, 485/535nm and 540/590nm for blue, green and red labels, respectively. This assay includes the green fluorescence data.
Tox21 Assay Protocol Summary: 5 uL of culture medium (DMEM containing 10% FBS) per well was dispensed into black wall/clear bottom 1536-well plates using a Multidrop Combi Dispenser (ThermoFisher Scientific, Waltham, MA). After 23 nL compound or DMSO vehicle was transferred into assay plate by a pintool work station (Kalypsys, San Diego, CA), fluorescence intensities in the assay plates were measured by an Envision (PerkinElmer, Shelton, CT) plate reader using three labels for measuring blue, green and red fluorescence at […] 460, 535 and 590nm respectively.
% is set by controls: 0 for no effect and ±100 for the full control effect.

SMILES	activity change	outcome
COc1cc(C(=O)NCc2ccc(OCCN(C)C)cc2)cc(OC)c1OC	-0.0621% [at 18.6 µM] (inactive)	–
COc1cc(-c2ccc(=O)[nH]n2)ccc1OC(F)F	-0.0159% [at 46 µM] (inactive)	–
C=CN1CCCCCC1=O	0.0612% (inactive)	–
Cc1ccc(C(=O)Nc2ccc(S(=O)(=O)O)c3cc(S(=O)(=O)O)cc(S(=O)(=O)O)c23)cc1NC(=O)c1cccc(NC(=O)Nc2cccc(C(=O)Nc3cc(C(=O)Nc4ccc(S(=O)(=O)O)c5cc(S(=O)(=O)O)cc(S(=O)(=O)O)c45)ccc3C)c2)c1	0.0173% [at 46 µM] (inactive)	–
Nc1c2c(nc3c1CCC3)CCCC2	-0.127% [at 46 µM] (inactive)	–
CC(C)(C)c1ccc(-c2ccc(C(C)(C)C)cc2)cc1	0.0063% (inactive)	–
CCCCCCCCCCCCCCCCCCO	0.0441% [at 46 µM] (inactive)	–
Cc1ccccc1N=C(N)N=C(N)N	-0.43% (inactive)	–
CC(=O)c1cnccn1	0.0371% [at 95.7 µM] (inactive)	–
CC(=O)NC(=O)c1ccccc1O	0.0484% [at 46 µM] (inactive)	–
CN1C(C)(C)CC(O)CC1(C)C	-0.0544% (inactive)	–
CC12CCC(C(=O)C1=O)C2(C)C (stereo not given)	0.0685% [at 95.7 µM] (inactive)	–
CC1=NS(=O)(=O)c2cc(Cl)ccc2N1	-0.0171% [at 46 µM] (inactive)	–
C=COCC1CCC(COC=C)CC1 (stereo not given)	0.0383% (inactive)	–
CC[N+](CC)(CC(=O)Nc1c(C)cccc1C)Cc1ccccc1 (tested in a mixture with another compound)	-0.0141% (inactive)	–
CC(C)(C)OC(=O)c1cccc(N)c1	-0.031% [at 95.7 µM] (inactive)	–
CCCCCCCCN1CCCC1=O	0.0143% (inactive)	–
CCN[C@H]1C[C@H](C)S(=O)(=O)c2sc(S(N)(=O)=O)cc21	-0.145% [at 46 µM] (inactive)	–
CCCO[Si](OCCC)(OCCC)OCCC	-0.0488% (inactive)	–
O=C(O)CCSCCC(=O)O	0.0272% (inactive)	–

SMILES	activity change	outcome
COC(=O)C1=C(C)NC(C)=C(C(=O)OC(C)C)C1c1cccc2nonc12 (stereo not given)	0.0719% [at 18.6 µM] (inactive)	–
c1coc(CNc2ncnc3nc[nH]c23)c1	-0.0271% (inactive)	–
CC(C)(CCC(=O)O)C(=O)O	-0.0006% [at 95.7 µM] (inactive)	–
CCN1CCOCC1	-0.0048% (inactive)	–
C[N+]1(CC2COC(c3ccccc3)(c3ccccc3)O2)CCCCC1 (stereo not given)	0.0119% [at 46 µM] (inactive)	–
O=C(CO)[C@@H](O)[C@H](O)[C@H](O)CO	–	inactive
NC(N)=NCCN1CCCCCCC1	0.0837% [at 18.6 µM] (inactive)	–
CCO[Si](OCC)(OCC)c1ccccc1	-0.304% (inactive)	–
CCCC(C)C(=O)OCC (stereo not given)	0.0101% (inactive)	–
Cc1ccc(C(=O)c2ccc(CC(=O)O)n2C)cc1	-0.0078% [at 18.6 µM] (inactive)	–
CCCOC(=O)CC	-0.0393% (inactive)	–
C[N+]12CCC(CC1)C(OC(=O)C(O)(c1ccccc1)c1ccccc1)C2 (stereo not given)	0.0169% [at 18.6 µM] (inactive)	–
O=C(O)CNC(=O)c1ccc(CO)o1	0.0404% (inactive)	–
C=C(C)C(=O)OCC1CCCO1 (stereo not given)	-0.085% (inactive)	–
CC[N+](C)(CC)CCOC(=O)C1c2ccccc2Oc2ccccc21	0.0783% [at 46 µM] (inactive)	–
CCN[C@@H]1C[C@H](N)[C@@H](OC2OC(CN)=CCC2N)[C@H](O)[C@H]1O[C@H]1OC[C@](C)(O)[C@H](NC)[C@H]1O (stereo not given in full)	0.067% [at 46 µM] (inactive)	–
CN(C)CCN(C)CCN(C)C	0.0161% (inactive)	–
CCCCCCC1CCC(=O)O1 (stereo not given)	0.085% [at 95.7 µM] (inactive)	–
CC1=CC(=O)[C@H]2C[C@@H]1C2(C)C	-0.0563% (inactive)	–
CCOc1ccccc1OCC	0.0053% (inactive)	–
